These results are taken from the supplement of paper PMC6555819.

The experiment deals with VDR:RXRa (NR concentration 270 nM, RXRa partner concentration 90 nM). The experiment can be described thus: PBM binding z-score (relative to random genomic background probes); higher = stronger binding; sequences stand for … in GC…GCGATTGACAGCGTAGAATGAAGG
The protocol:
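Protein-binding microarray (Agilent 4x180K custom design, double-stranded 60-nt probes: 5' GC cap, 34-nt variable region, 24-nt constant primer region; full probe sequence given). Purified or IVT nuclear receptor:RXRα heterodimers (3:1 NR:RXRα, mostly 270:90 nM) or homodimers were incubated for 1 h in PBS with 2% milk and no ligand, then detected with Alexa488 antibodies. Fluorescence from o1-orientation probes (~5 replicates averaged) was converted to z-scores against 500 random hg19 background probes. Variable regions are seed direct-repeat (DR0–DR5) sites, all their single-nucleotide variants and half-site ablations.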
In turn, TCATATAGGTAAAGGGGAAAGTCGAACGATATGA gave a PBM binding z-score of 0.735.

As to TAGCCTAGGTCAGATCGGGCTAGTATACGCTATA, the PBM binding z-score came out at 0.302.

ATATGTAGGTTATCGGGTGATTCAGTTTGCGCAT displayed a PBM binding z-score of 1.77.

As to CCGACTGGGGCAGACAGGTTACCATACCATCCGG, the PBM binding z-score was -0.343.

CTCGAAGGGTCGGTTGAGGTGAGTATACGGATAA had a PBM binding z-score of 1.25.

As to TCATATAGGTAATACAGGTGAATGTCGGCATCTA, the PBM binding z-score was found to be 1.3.

The sequence CTAACTAGGTCATCCAGGACAGTGAATACATTGA came in with a PBM binding z-score of 4.72.

AGAACCAGGGCACGCTGAGTTGATAGCAGAGTAG registered a PBM binding z-score of 0.532.

ATAACGAGGGCAATGAGTTGATAGCACGGGTGGC came in with a PBM binding z-score of 4.89.

Take ACTATTAGTTGACTAAGGGCAACCGATACGACGC: the PBM binding z-score came to 1.29.

Regarding ATATGTAAGTTAAGGGTCATTCAGGTTGGTTCGC, the PBM binding z-score amounted to 5.46.

ATTATTAGTTGACTTAGGGCAACCGATACGACGC registered a PBM binding z-score of 0.926.

On to CGTCAAAGTTCAAGGGAACGTAACAGAAAGCAGC, for which the PBM binding z-score came to 3.12.

GCTGCTAGGTCAGGTCGGTCAGCTAACGGGTACG had a PBM binding z-score of 1.09.

Take AGAACGAGAGCAATGAGTTGATAGCACGGGTGGC: the PBM binding z-score came out at 1.96.

Turning to ATAAGTAGGTTAGCTGGGGTCATTCAGACTAGGC, the PBM binding z-score came out at 5.98.

TCTGCTAGGCCAACGATGGTCAGCTAATCTGCTA: the PBM binding z-score was -0.596.

CGAACCAGGTCATTGACAGGACAGTGAATAGTAA displayed a PBM binding z-score of 2.85.

The sequence ACTAGTTGGTCAGCTGAGGTCACGCACAATTCGG registered a PBM binding z-score of 5.09.

Take ATCGAAAGGTCGTGCGGTGAGTATACAGAAAGGC: the PBM binding z-score turned out to be 3.46.

On to CCTTACGGGTCACGAGGGTATAGCACGACGAGCG, for which the PBM binding z-score came out at 5.04.

For TGAATGAGGTTAAGGATCAGGGAACGTGGCGTCG, the PBM binding z-score is 0.99.

For the sequence GCTATTAGTTGAAAGAGCAACCGAATGATTCTCG, the PBM binding z-score was -0.419.

The sequence TCTAGTTGGTCAAAGGTCACACAATCGAAATGCG registered a PBM binding z-score of 5.52.

AATACAGGGTCATCGTGGGCCAGAGTACGCACAG had a PBM binding z-score of 5.18.

Turning to GCAGACAGGTGAAACGCAGGTAACCCAGGGTGGC, the PBM binding z-score is -0.517.

Regarding AGAACGAGGGCACGCTGAATTGATAGCAGAGTAG, the PBM binding z-score turned out to be 0.557.

With CGAACTAGGTCATTGACATGACAGTGAATAGTAA, the PBM binding z-score is 2.16.

For TCTAGTTGGTCAAAGGTCGCACACTCGAAATGCG, the PBM binding z-score worked out at 3.18.

Consider ACTATTAGTGGACTTAGGGCAACCGATACGACGC, for which the PBM binding z-score was found to be 0.119.

CCTACTGGGCAATCAGGTCATTGATATCAACGTT gave a PBM binding z-score of 2.83.

Sequence ATATGTAGGTTACATCCGGGTTATTCAGGCTATG registered a PBM binding z-score of 1.68.

The sequence TCAATGAGGTTATAAGATCAGGGAACGTTGCAAA showed a PBM binding z-score of 1.22.

For CCGAGTAGGTTTTGGGGCATTCAGGCAACGGTGA, the PBM binding z-score is -0.239.

The sequence CCTAATTGGTCAAGGTCACACACGCTATAGGTAC gave a PBM binding z-score of 4.03.

CCTTACGGCTCACTCCAGGTTATAGCATCGGAGT had a PBM binding z-score of 0.016.

With CTAACTAGGTCAAGAGGTCAAAGTCCGCTTCCCG, the PBM binding z-score came out at 6.

TCTATTAGTTGAAGGGCAACTGACGAGTCCGTTT showed a PBM binding z-score of 0.937.

Turning to CGAACTAGGTCATTGACCGGACAGTGAATAGTAA, the PBM binding z-score came out at 1.96.

Turning to GCTCGGAGGACAAGGTTAGAGCTTTGTCCGTAGA, the PBM binding z-score was -0.341.
